# Results reported in PubChem BioAssay (NCATS).
# Values joined by “and” are separate entries in the source; they are usually repeats but may differ in a detail not shown here. Equal entries are not always repeated. Results filed as inconclusive are left out. Where a call stands in place of a potency, no number is given. Unmarked numbers belong to inactive results. Active and inactive are the calls of the source. The call rests on the fitted dose curve; in most records, active means well fitted curve in the direction sought with a large enough effect; inconclusive means small, poorly fitted or top-dose-only effect, or another doubt; inactive means no such curve, though single readings can be large; an effect the other way counts as inactive or inconclusive.
# Assays:
# [1] = molecular target: Cytochrome P450 3A7 (Homo sapiens) (UniProt P24462); assay: Cytochrome P450 family 3 subfamily A member 7 (CYP3A7) small molecule antagonists: luciferase biochemical qHTS assay (AID 1963596); further: nearly all actives have a fitted effect of over 40% in size
# Cytochrome P450 3A7 (Homo sapiens), sequence (P24462 whole entry, looked up): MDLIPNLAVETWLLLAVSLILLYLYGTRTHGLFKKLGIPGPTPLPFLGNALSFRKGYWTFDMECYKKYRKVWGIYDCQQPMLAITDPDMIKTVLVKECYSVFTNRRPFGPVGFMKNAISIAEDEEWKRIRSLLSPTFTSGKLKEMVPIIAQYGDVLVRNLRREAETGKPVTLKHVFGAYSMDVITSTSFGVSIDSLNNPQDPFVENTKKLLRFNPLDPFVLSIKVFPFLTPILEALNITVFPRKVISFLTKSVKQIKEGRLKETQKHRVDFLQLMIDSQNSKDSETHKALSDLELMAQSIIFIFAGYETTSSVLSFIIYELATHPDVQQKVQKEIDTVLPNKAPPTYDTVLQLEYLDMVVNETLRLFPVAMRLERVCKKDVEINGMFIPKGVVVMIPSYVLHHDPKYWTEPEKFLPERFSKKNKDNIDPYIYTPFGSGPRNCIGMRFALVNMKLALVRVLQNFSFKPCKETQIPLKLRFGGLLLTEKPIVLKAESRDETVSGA
# Method in brief: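 In this luminescent screen, enzyme and proluciferin substrate meet test compound for 10 min before NADPH regeneration solution drives a 1 h room-temperature reaction; detection reagent halts turnover and luminescence is read 20 min later.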
# [2] = Viability qHTS for spleen associated tyrosine kinase inhibitor (SYKi) drug resistant MV4-11 cells (AID 1963824); further: nearly all actives have a fitted effect of over 35% in size; further: potency means the concentration at half of the fitted maximal effect
# Method in brief: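 SYK inhibitor-resistant MV4-11 AML cells, 500 per well, added to predispensed compounds and incubated 72 hr at 37 C, 5% CO2. Viability measured by CellTiter-Glo luminescence after 10 min at room temperature.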
# [3] = Quantitative highthroughput screen to assess conditional lethalithy of NOMO1 cells grown in RPMI1640 with untreated serum (RPMI+s) (AID 1963876); further: nearly all actives have a fitted effect of over 35% in size
# Method in brief: (§1)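 Each medium arm—HPLM with 10% dialyzed FBS, or RPMI1640 with 5 mM glucose and 10% untreated or dialyzed FBS—was screened against an 11-point, 3-fold compound titration for 48 h at 37 °C, with CellTiter-Glo luminescence as endpoint.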
# [4] = Quantitative highthroughput screen to assess conditional lethalithy of NOMO1 cells grown in RPMI1640 with dialyzed fetal bovine serum (RPMI+ds) (AID 1963877); further: series mostly up to about 46 µM; nearly all actives have a fitted effect of over 30% in size
# Method in brief: as §1
# [5] = Quantitative highthroughput screen to assess conditional lethalithy of NOMO1 cells grown in Human Plasma-Like Medium with dialyzed fetal bovine serum (HPLM+ds) (AID 1963878); further: nearly all actives have a fitted effect of over 35% in size
# Method in brief: as §1
# [6] = Quantitative highthroughput screen to assess conditional lethalithy of P12 Ichikawa cells grown in Human Plasma-Like Medium with dialyzed fetal bovine serum (HPLM+ds) (AID 1963879); conditions: Potency: viability; further: series mostly up to about 46 µM; nearly all actives have a fitted effect of over 35% in size
# Method in brief: as §1
# [7] = Quantitative highthroughput screen to assess conditional lethalithy of P12 Ichikawa cells grown in RPMI1640 with dialyzed fetal bovine serum (RPMI+ds) (AID 1963880); conditions: Potency: P12-Ichikawa viability; further: nearly all actives have a fitted effect of over 35% in size
# Method in brief: as §1
# [8] = Quantitative highthroughput screen to assess conditional lethalithy of P12 Ichikawa cells grown in RPMI1640 with untreated serum (RPMI+s) (AID 1963881); conditions: Potency: viability
# Method in brief: as §1
# [9] = Quantitative highthroughput screen to assess conditional lethalithy of SEM cells grown in Human Plasma-Like Medium with dialyzed fetal bovine serum (HPLM+ds) (AID 1963882)
# Method in brief: as §1
# [10] = Quantitative highthroughput screen to assess conditional lethalithy of SEM cells grown in RPMI1640 with unreated serum (RPMI+s) (AID 1963883); further: nearly all actives have a fitted effect of over 35% in size
# Method in brief: as §1
# [11] = Cellular viability qHTS for adrenocortical cancer (ACC) cell line SW-13 (AID 1963989); conditions: SW-13 ACC cells viability, CellTiter-Glo, 48 h; activity (max response): active compounds read low; further: nearly all actives have a fitted effect of over 65% in size; further: potency means the concentration at half of the fitted maximal effect;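 on activity (max response): cells grown in serum-free medium with ITS supplement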
# Method in brief: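 Luminescent ATP read-out (CellTiter-Glo, 20 min at room temperature) measured metabolically competent SW-13 cells after 48 h compound treatment. Final concentrations spanned up to 46 uM; bortezomib served as positive control.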
# [12] = Quantitative highthroughput screen to assess conditional lethalithy of SEM cells grown in RPMI1640 with dialyzed fetal bovine serum (RPMI+ds) (AID 1963884)
# Method in brief: as §1
# [13] = Cellular viability qHTS for adrenocortical cancer (ACC) cell line NCI-H295R (AID 1963990); further: nearly all actives have a fitted effect of over 60% in size
# Method in brief: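 IC50 and maximal efficacy derive from four-parameter logistic modelling of titration curves, with reads scaled between DMSO-only wells (0%) and doxorubicin hydrochloride (100% inhibition). Compounds spanned up to 46 uM over 48 h.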
structure (smiles),measurement,setting,value
Cc1cn([C@H]2C=C[C@@H](CO)O2)c(=O)[nH]c1=O,Potency,[1],inactive
same,Potency,[2],inactive
same,Potency,[3],inactive
same,Potency,[4],inactive
same,Potency,[5],inactive
same,Potency,[6],inactive
same,Potency,[7],inactive
same,Potency,[8],inactive
same,Potency,[9],inactive
same,Potency,[10],inactive
same,activity (max response),[11],4.28%
CNC(=O)c1ccc(-c2cnc3ncc(Cc4ccc5ncccc5c4)n3n2)cc1F,Potency,[1],inactive
same,Potency,[2],2.06 µM (active)
same,Potency,[3],inactive
same,Potency,[4],inactive
same,Potency,[5],inactive
same,Potency,[6],inactive
same,Potency,[7],inactive
same,Potency,[8],inactive
same,Potency,[9],inactive
same,Potency,[10],inactive
same,Potency,[12],inactive
same,activity (max response),[11],0.555%
same,Potency,[13],inactive
Cc1c(C(=O)Nc2ccc(N3CC(C)OC(C)C3)nc2)cccc1-c1ccc(OC(F)(F)F)cc1 (stereo not given),Potency,[1],inactive
same,Potency,[2],10.3 µM (active)
CCCN[C@H]1CCc2nc(N)sc2C1,Potency,[1],inactive
same,Potency,[2],4.17 µM (active)
same,Potency,[3],inactive
same,Potency,[5],inactive
same,Potency,[6],inactive
same,Potency,[7],inactive
same,Potency,[8],inactive
same,Potency,[9],inactive
same,Potency,[10],inactive
same,Potency,[12],inactive
same,Potency,[13],inactive
COCCc1ccc(OCC2CO2)cc1 (stereo not given),Potency,[1],inactive
same,Potency,[2],inactive
same,activity (max response),[11],-2.52%
same,Potency,[13],inactive
C[C@@H](O)[C@H]1C(=O)N2C(C(=O)O)=C(SCCN=CN)C[C@H]12,Potency,[1],inactive
same,Potency,[2],inactive
same,activity (max response),[11],-5.98%
Cc1ccnc(NS(=O)(=O)c2ccc(N)cc2)n1,Potency,[1],inactive
same,Potency,[2],inactive
same,activity (max response),[11],8.12%
OCc1cccnc1,Potency,[1],inactive
same,Potency,[2],inactive
same,activity (max response),[11],0.385%
O=c1cc(CO)occ1O,Potency,[1],inactive
same,Potency,[2],inactive
same,activity (max response),[11],13.4%
CCCCCC(C)N (stereo not given),Potency,[1],inactive
same,Potency,[2],inactive
same,activity (max response),[11],17.9%
same,Potency,[13],inactive
COc1ccccc1OC(=O)Oc1ccccc1OC,Potency,[1],inactive
same,Potency,[2],5.96 µM (active)
same,activity (max response),[11],1.52%
COc1ccc(O)cc1,Potency,[1],inactive
same,Potency,[2],inactive
same,activity (max response),[11],-1.22%
same,Potency,[13],inactive
Cc1cc(NC(=O)C2=C(O)c3ccccc3S(=O)(=O)N2C)no1,Potency,[1],inactive
same,Potency,[2],inactive
same,activity (max response),[11],-0.835%
NC(=O)CC[C@@H](N)C(=O)O,Potency,[1],inactive
same,Potency,[2],inactive
same,activity (max response),[11],12.6%
C[C@H]1O[C@H](O[C@H]2[C@H](O)[C@@H](O)[C@@H](O[C@H]3[C@H](O)[C@@H](O)[C@H](O)O[C@@H]3CO)O[C@@H]2CO)[C@H](O)[C@@H](O)[C@@H]1N[C@H]1C=C(CO)[C@@H](O)[C@H](O)[C@H]1O,Potency,[1],inactive
same,Potency,[2],inactive
same,activity (max response),[11],-2.85%
C[C@@H]1CCC[C@H](C)N1CCCC(O)(c1ccccc1)c1ccccn1 (stereo not given in full),Potency,[1],inactive
same,Potency,[2],inactive
same,activity (max response),[11],-5.41%
same,Potency,[13],inactive
CCN(CC)CC(=O)Oc1ccc(NC(C)=O)cc1,Potency,[1],inactive
same,Potency,[2],inactive
same,activity (max response),[11],13.2%
same,Potency,[13],inactive
CCCCCCCC(=O)OCC(O)CO (stereo not given),Potency,[1],inactive
same,Potency,[2],inactive
same,activity (max response),[11],-7.07%
same,Potency,[13],inactive
NS(=O)(=O)c1ccc(Cl)c(S(N)(=O)=O)c1,Potency,[1],inactive
same,Potency,[2],inactive
same,activity (max response),[11],-3.32%
same,Potency,[13],inactive
Cc1c(C(N)=O)cc([N+](=O)[O-])cc1[N+](=O)[O-],Potency,[1],inactive
same,Potency,[2],inactive
same,activity (max response),[11],-7.83%
same,Potency,[13],inactive
CCC1(c2ccccc2)C(=O)NCNC1=O,Potency,[1],inactive
same,Potency,[2],inactive
same,activity (max response),[11],8.13% and -10.5%
same,Potency,[13],inactive
CC(=O)Nc1c(I)cc(I)c(C(=O)O)c1I,Potency,[1],inactive
same,Potency,[2],inactive
same,activity (max response),[11],-1.35%
NCCS,Potency,[1],inactive
same,Potency,[2],inactive
same,activity (max response),[11],16.9%
CC(=O)NS(=O)(=O)c1ccc(N)cc1,Potency,[1],inactive
same,Potency,[2],inactive
same,activity (max response),[11],4.13%
O=c1[nH]c(=O)n([C@H]2C[C@H](O)[C@@H](CO)O2)cc1I,Potency,[1],inactive
same,Potency,[2],5.25 µM (active)
same,activity (max response),[11],-5.04% and -11.6%
same,Potency,[13],inactive
CCCCNC(=O)NS(=O)(=O)c1ccc(N)cc1,Potency,[1],inactive
same,Potency,[2],2.11 µM (active)
same,activity (max response),[11],0.545%
same,Potency,[13],inactive
O=C(O)C(=O)Nc1cccc(-c2nn[nH]n2)c1,Potency,[1],inactive
same,Potency,[2],inactive
same,activity (max response),[11],14.5% and 11%
same,Potency,[13],inactive
CN1CCN(c2ccc(OC(F)(F)F)c(Nc3ncc4c(n3)-c3c(c(C(N)=O)nn3CCO)CC4)c2)CC1,Potency,[1],inactive
same,Potency,[2],20.6 nM (active) and 46.8 nM (active)
same,Potency,[11],0.1 µM (active)
CC(=O)N1C[C@H](O)C[C@H]1C(=O)O,Potency,[1],inactive
same,Potency,[2],inactive
same,activity (max response),[11],0.891%
same,Potency,[13],inactive
Cc1[nH]c(C)c(Cl)c(=O)c1Cl,Potency,[1],inactive
same,Potency,[2],inactive
same,activity (max response),[11],4.22%
same,Potency,[13],inactive
Cc1cc(=O)n(-c2ccccc2)n1C,Potency,[1],inactive
same,Potency,[2],inactive
same,activity (max response),[11],4.16%
CC[N+](CC)(CC(=O)Nc1c(C)cccc1C)Cc1ccccc1,Potency,[1],inactive
same,Potency,[2],inactive
same,activity (max response),[11],1.59%
same,Potency,[13],inactive
C[C@](N)(Cc1ccc(O)cc1)C(=O)O,"activity change, negative = inhibition",[1],1.38% [at 4.83 µM]
same,"viability, % of control",[2],90.5% [at 4.97 µM]
same,activity (max response),[11],-6.01%
same,"activity change, negative = viability loss",[13],-1.14% [at 3.81 µM]
CCN(CC)C(=O)c1ccc(O)c(OC)c1,Potency,[1],inactive
same,Potency,[2],inactive
same,activity (max response),[11],3.37%
O=C(O)c1ccc(OCCN2CCCCC2)cc1,Potency,[1],inactive
same,Potency,[2],inactive
same,activity (max response),[11],10.8%
NC[C@H]1O[C@H](O[C@H]2[C@H](O[C@@H]3O[C@H](CO)[C@@H](O)[C@H]3O)C(O)[C@H](N)C[C@@H]2N)[C@H](N)[C@@H](O)[C@@H]1O (stereo not given in full),"activity change, negative = inhibition",[1],16.1% [at 11.5 µM]
same,"viability, % of control",[2],95.3% [at 9.25 µM]
same,activity (max response),[11],8.3%
same,"activity change, negative = viability loss",[13],0.419% [at 9.17 µM]
